AmpC inh detg: qHTS Inhibitors of AmpC Beta-Lactamase (assay with detergent); P00811; AmpC hydrolysis of nitrocefin, absorbance 480 nm, 0.01% Triton; Potency, µM (highest dose often 114 µM), inactives show at the highest dose activity change, negative = inhibition, actives largely listed as inhibitors; 370,000 tested, 0.041% active; AID 485294, 2010;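 also: 0% = no-compound wells and -100% = no-enzyme wells; nearly all actives have a fitted effect of over 25% in size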
Target sequence (P00811 whole entry, looked up): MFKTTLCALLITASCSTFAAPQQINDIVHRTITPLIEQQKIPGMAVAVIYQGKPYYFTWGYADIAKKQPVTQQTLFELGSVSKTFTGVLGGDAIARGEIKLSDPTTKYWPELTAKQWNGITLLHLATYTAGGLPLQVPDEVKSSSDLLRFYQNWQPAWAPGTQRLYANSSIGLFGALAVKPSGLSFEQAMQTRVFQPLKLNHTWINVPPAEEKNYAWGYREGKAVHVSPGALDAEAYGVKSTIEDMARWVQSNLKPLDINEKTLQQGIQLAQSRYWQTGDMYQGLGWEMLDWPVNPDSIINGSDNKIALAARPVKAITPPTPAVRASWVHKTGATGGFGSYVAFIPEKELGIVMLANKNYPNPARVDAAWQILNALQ
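20 mM phosphate pH 7.0 + 0.01% (detergent screen) or 0.0001% Triton X-100; 5.3 nM AmpC reagent; cpd preinc 15 min RT; nitrocefin (800 uM stock) to start; A480 q20 s × 4 min; Activity was normalised to no-enzyme and no-compound control wells.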
Pf growth 96h: Primary qHTS for delayed death inhibitors of the malarial parasite plastid, 96 hour incubation | P. falciparum luciferase reporter growth, 96 h | Potency, µM (series often up to 28.7 µM), for the others: at the highest dose activity change, negative = inhibition, actives largely listed as inhibitors | 320,000 tested, 6.9% active
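Cell-based qHTS: luciferase-tagged P. falciparum in erythrocytes (2% hematocrit, 0.05% parasitemia final) incubated with compounds for 96 hours, 37 C, 5% CO2; luciferase detection reagent then added and luminescence measured.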
AMA1 RON2 block: qHTS for Inhibitors of AMA1-RON; Towards Development of Antimalarial Drug Lead: Primary Screen. Plasmodium falciparum AMA1 (3D7) - RON2 peptide interaction. AID 720542, 2013. Potency, µM (doses to about 58.2 µM), for the others: at the highest dose activity change, negative = inhibition, usual class: inhibitors. 360,000 tested, 0.2% active. AlphaScreen AMA1-biotinylated RON2 peptide binding;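 also: 0% = vehicle wells and -100% = peptide control; nearly all actives have a fitted effect of over 45% in size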
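AMA1 (3D7) with his tag at 25 nM final met compounds first, then biotinylated RON2 peptide at 25 nM; detection used donor plus acceptor beads, 10 µg/mL apiece, read by AlphaScreen after 30 min at room temperature.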
AmpC no deterg: qHTS Inhibitors of AmpC Beta-Lactamase (assay without detergent); 330,000 tested, 0.52% active; AID 485341, 2010; AmpC nitrocefin hydrolysis, absorbance 480 nm, 0.0001% Triton; P00811; Potency, µM (doses to about 57.1 µM), without a hit: at the top dose activity change, negative = inhibition, hits mostly inhibitors;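 also: plate controls were no compound for no effect and no enzyme for full effect; nearly all actives have a fitted effect of over 20% in size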
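20 mM phosphate pH 7.0 + 0.01% (detergent screen) or 0.0001% Triton X-100; 5.3 nM AmpC reagent; cpd preinc 15 min RT; nitrocefin (800 uM stock) to start; A480 q20 s × 4 min; Activity was normalised to no-enzyme and no-compound control wells.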
Pf growth 48h: Primary qHTS for delayed death inhibitors of the malarial parasite plastid, 48 hour incubation; P. falciparum luciferase growth in erythrocytes, 48 h; Potency, µM (doses to about 28.7 µM), for inactives: at the top dose activity change, negative = inhibition, actives largely listed as inhibitors; 310,000 tested, 5.9% active
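Growth was read as firefly luciferase luminescence after a 48 h, 37 C, 5% CO2 exposure of compounds to reporter-bearing P. falciparum cultures (0.1% parasitemia, 2% hematocrit final) in Albumax-supplemented RPMI 1640.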
HCV inhibitor: qHTS Assay for Inhibitors of Hepatitis C Virus (HCV); Huh7.5.1 HCVcc-Cre infection, luciferase reporter, 44 h; Potency, µM (top dose mostly 41.8 µM), for the others: at the top dose activity change, negative = inhibition, most hits filed as inhibitors; 340,000 tested, 3.4% active; AID 651820, 2012
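Cells seeded at 1,000/well and cultured 4 h, then compounds added followed by HCVcc-Cre virus (~0.5 moi). After 44 h further culture, luciferase substrate was added, plates held 15 min at room temperature, and luminescence read for 15 sec.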
* = called active by the depositor; ? = inconclusive; . = no result given; [ ] = dose if it differs, or a comment. In the library only some 11% were active in any assay of this set; here they are far more common. Calls follow the shape of the dose curve; as a rule, active = well fitted curve in the direction sought with a large enough effect; inconclusive = small, poorly fitted or top-dose-only effect, or another doubt; inactive = no such curve, though single readings can be large; an effect the other way counts as inactive or inconclusive. Unless noted, % is scaled to controls: 0 for no effect and ±100 for the full control effect; potency is read from the fitted curve at half-maximal effect.

SMILES	AmpC inh detg	Pf growth 96h	AMA1 RON2 block	AmpC no deterg	Pf growth 48h	HCV inhibitor
FC(F)(F)c1cnc(Oc2ccccc2-c2nnco2)c(Cl)c1	-10%	.	83%	-2%	9%	3%
C[C@@]12CCC=C[C@H]1[C@H](c1ccc(C(F)(F)F)cc1)N(Cc1ccccc1)C2=O	-7%	10µM*	10%	102%	?	-11%
COc1cccc(-c2nn(C)c3sc(C(=O)NCCc4ccc(Cl)cc4)cc23)c1	-2%	.	.	.	.	.
COc1ccc(-c2noc(N(c3cccc(Cl)c3)c3nc(-c4ccc(OC)c(OC)c4)no3)n2)cc1OC	0%	.	.	.	.	.
COc1cc(OC)cc(C(=O)Nc2nc(CC(=O)NCc3ccccc3OC)cs2)c1	?	?	?	-8%	?	?
O=C(O)c1ccccc1NS(=O)(=O)c1cccc2cccnc12	?	.	9%	-6%	-8%	16%
COCCn1c(=O)c2c(nc3n2CC(C)CN3CCc2ccccc2)n(C)c1=O (stereo not drawn)	-3%	?	-3%	108%	-17%	1%
CN(C)c1ccc(P(=O)(OC2CCCCC2)C(Nc2ccccc2)c2cccnc2)cc1 (stereo not drawn)	4%	2.9µM*	-23%	57%	9.3µM*	-13%
CCOC(=O)N1CCC(NC(=O)C2CCCN(C(=O)c3cc4sccc4n3C)C2)CC1 (stereo not drawn)	-13%	?	9%	0.56µM*	?	?
CCOC(=O)Cn1c(=O)oc2cc(S(=O)(=O)NCc3ccccn3)ccc21	-13%	12µM*	93%	-1%	.	10%
COc1ccccc1NC(=O)C1CCCN(c2ncnc3onc(-c4ccc(F)cc4)c23)C1 (stereo not drawn)	-2%	.	.	.	.	.
Cn1c(-n2cccc2)c(-c2c(-c3ccc(F)cc3)[nH]c3c2c(=O)[nH]c(=O)n3C)c(=O)[nH]c1=O	2%	.	.	.	.	.
CCCc1cc(C(=O)Cc2ccc(C(=O)OCC)o2)c(O)cc1O	2%	12µM*	-10%	-33%	12µM*	-20%
Cc1ccccc1-c1ncnn1-c1sc2c(c1C#N)CCCCC2	9%	.	.	.	.	.
COc1ccc(C)cc1NC(=O)CSc1nnc(COc2ccc(C)cc2)n1Cc1ccco1	-13%	?	-7%	55%	?	?
CC(/C=N\N1CCN(Cc2ccc(C)cc2)CC1)=C\c1ccccc1	-14%	?	?	-6%	13%	?
CC1C/C(=N\NC(=O)c2cccnc2)CC(C)(C)C1 (stereo not drawn)	0%	5%	25%	-14%[11.4 µM]	13%	16%
COc1ccc(CCNC(=O)COc2ccc(S(=O)(=O)NC3CCCCC3)cc2Cl)cc1OC	-5%	10%	-11%	68%	12µM*	?
S=C1NC[C@H](c2ccccc2)N1CC1CCCCC1	1%	8.3µM*	-5%	-30%	?	?
COc1ccc(-n2nc3c(N4CCC(C(=O)N5CCCCCC5)CC4)nnc(C)c3c2C)cc1	0%	?	-3%	143%	?	11µM*
COc1ccc(N2C(=O)CSC23C(=O)N(CC(=O)NCCc2ccccc2)c2ccccc23)cc1 (stereo not drawn)	1%	.	.	.	.	.
Cc1[nH]n(-c2ccccc2)c(=O)c1N=Nc1c(O)cc(S(=O)(=O)N(C)C)c2ccccc12	-14%	4.1µM*	49%	-27%	3.3µM*	?
CCN(Cc1ccccc1)S(=O)(=O)c1ccc(F)c(C(=O)Nc2cc(C(F)(F)F)ccc2Cl)c1	-4%	.	.	.	.	.
CC(C)CCn1c(CN2CCN(C(=O)c3ccco3)CC2)nc2c1c(=O)n(C)c(=O)n2C	?	6.6µM*	-2%	102%	.	4%
CCOc1ccc(N2CC(NC(=O)c3ccc(S(=O)(=O)N4CCCCC4)cc3)CC2=O)cc1 (stereo not drawn)	0%	.	.	.	.	.
SMILES	AmpC inh detg	Pf growth 96h	AMA1 RON2 block	AmpC no deterg	Pf growth 48h	HCV inhibitor
CC1=C(C(=O)OC(C)C)C(c2cccc(F)c2)N2C(=O)C(C)SC2=N1 (stereo not drawn)	8%	?	-12%	-12%	12µM*	9%
CCOc1ccc(/C=N/NC(=O)c2ccccc2C)cc1CN1CC2CC(C1)c1cccc(=O)n1C2 (stereo not drawn)	1%	?	-5%	115%	3.7µM*	?
COc1ccc(S(=O)(=O)N(Cc2nc(-c3ccc(C)cc3)no2)C2CCCCC2)cc1	18%	.	.	.	.	.
COc1cc(NC(=O)CN2CCCN(Cc3cccc(F)c3)S2(=O)=O)cc(OC)c1	26%	.	.	.	.	.
COc1cc(NC(=O)C2CCCN2C(=O)OCc2ccccc2)cc(OC)c1 (stereo not drawn)	0%	0%	1%	8%	7.4µM*	?
COc1cc(OC)c(NC(=O)Cc2ccc(OC)c(S(=O)(=O)N3CCOCC3)c2)cc1Cl	1%	?	-11%	119%	?	-8%
c1cn(-c2ncnc3sc4c(c23)CCCC4)cn1	?	0.17µM*	14%	-9%	-5%	1%
CCOc1ccc(CNC(=O)Cn2c(=O)c3cccn3c3ccc(F)cc32)cc1OC	-2%	.	.	.	.	.
Cc1ccc(-n2nc3c(N4CCC(C(=O)N5CCCCCC5)CC4)nnc(C)c3c2C)cc1	-2%	12µM*	-9%	148%	?	-26%
CCc1cc(=O)[nH]c(SCc2nc(-c3cccc(Cl)c3)no2)n1	12%	.	.	.	.	.
Cc1cccc(OCC(=O)OCc2cc(=O)n3nc(C4CCCCC4)sc3n2)c1	17%	.	.	.	.	.
CC(NC(=O)CSc1n[nH]c(-c2ccccc2Cl)n1)c1nc2ccccc2[nH]1 (stereo not drawn)	20%	.	.	.	.	.
COc1cc2ccccc2cc1C(=O)Nc1cc(C)ccn1	-10%	14%	2%	64%	70%	13µM*
O=C1NC2(CCCCC2)Cc2ccccc21	?	23%	6%	-30%	-11%	17%
COc1ccc(OC)c(NC(=O)CSc2nc3ccccc3cc2Cc2ccccc2)c1	1%	6.6µM*	-16%	-36%	?	?
COC1CCC(OC2CC(C3(C)CCC4(CC(O)C(C)C(C(C)/C=C(\C)C(=O)C(C)CC(C)C(=O)O)O4)O3)OC3(OC(C4OC(O)(CO)C(C)CC4C)CC3C)C2C)OC1C (stereo not drawn)	.	.	9%	.	.	0.32µM*
Cc1cccc(-c2nc3nc(C)cc(NCc4ccccc4Cl)n3n2)c1	-7%	.	.	.	.	.
